Unmarked numbers belong to inactive results.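 The calls were made as follows: active = growth AUC significantly below the DMSO wells by Dunnett test; inactive = the rest.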

In the assay the test system is Carnobacterium 1 (Carnobacterium gallinarum). The assay can be described thus: relative growth (AUC of 72 h growth curve relative to DMSO control, dAUC) (ratio); higher = more growth (less inhibition), active = hit call of the paper. As to conditions: 20 µM. How it is done: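 Environmental bacterial isolates (Iceland stream sediment and Silwood Park soil) and whole stream-sediment communities were grown in LB from a 1:100 dilution with each pesticide at 20 µM (1% DMSO). A600 was read hourly for 72 h and the area under a spline-fitted growth curve (AUC) was computed. dAUC is the mean AUC of 3 biological replicates divided by the mean AUC of the DMSO controls. Significance was tested by Dunnett's test against the DMSO control.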
For the compound `CC1(C)C(C=C(Cl)Cl)C1C(=O)OCc1cccc(Oc2ccccc2)c1` (stereo not given), the relative growth is 0.871.
As to `O=C1c2ccccc2C(=O)N1SC(Cl)(Cl)Cl`, the relative growth was 1.03.
For the compound `COC(=O)NC(=S)Nc1ccccc1NC(=S)NC(=O)OC`, the relative growth is 0.745.
Take `CCCC1COC(Cn2cncn2)(c2ccc(Cl)cc2Cl)O1` (stereo not given): the relative growth was 0.835.
The value for `O=[N+]([O-])/N=C1\NCCN1Cc1ccc(Cl)nc1` was 1.26; that for `Oc1ccc(Cl)cc1Cc1cc(Cl)ccc1O` was 0.00911 (active).
The value for `CCN(CC)c1nc(C)cc(OP(=S)(OC)OC)n1` was 1.07.
On to `Cc1nnc(-c2ccccc2)c(=O)n1N`, for which the relative growth was 0.953.
On to `CC1(C)C(C(=O)OC(C#N)c2cccc(Oc3ccccc3)c2)C1(C)C` (stereo not given), for which the relative growth is 1.18.
On to `CCOCn1c(-c2ccc(Cl)cc2)c(C#N)c(Br)c1C(F)(F)F`, for which the relative growth was 1.16.
The value for `CCOP(=S)(OCC)Oc1nc(Cl)c(Cl)cc1Cl` was 1.1; that for `CSc1nc(NC(C)C)nc(NC(C)C)n1` was 0.71.
The value for `CC1(C)[C@H](/C=C(\Cl)C(F)(F)F)[C@@H]1C(=O)OC(C#N)c1cccc(Oc2ccccc2)c1` (stereo not given in full) was 1.38; that for `C[C@@H]1[C@@H](c2ccc(Cl)cc2)SC(=O)N1C(=O)NC1CCCCC1` was 0.881.
With `CNC(=O)CSP(=S)(OC)OC`, the relative growth was 0.894.
The value for `CC1(C)CON(Cc2ccccc2Cl)C1=O` was 0.914; that for `Fc1ccc(Oc2ccnc3cc(Cl)cc(Cl)c23)cc1` was 1.13.
The value for `COc1ncc(F)c2nc(S(=O)(=O)Nc3c(F)cccc3F)nn12` was 1.1.
The value for `COc1ccc(C(=CC(=O)N2CCOCC2)c2ccc(Cl)cc2)cc1OC` (mixture of isomers) was 1.56; that for `CNC(=O)Oc1cccc(/N=C/N(C)C)c1` was 0.892.
As for `CC(C)OC(=O)C(C(=O)OC(C)C)=C1SCCS1`, the relative growth is 0.826.
The value for `Clc1ccc(C(c2ccc(Cl)cc2)C(Cl)(Cl)Cl)cc1` was 1.1; that for `COc1cccc(C(=O)NN(C(=O)c2cc(C)cc(C)c2)C(C)(C)C)c1C` was 0.863.
The value for `CC1(C)[C@H](C(=O)O[C@H](C#N)c2cccc(Oc3ccccc3)c2)[C@@H]1C=C(Br)Br` was 1.47.
The value for `COCc1cnc(C2=NC(C)(C(C)C)C(=O)N2)c(C(=O)O)c1` (stereo not given) was 0.837; that for `CCCCCCCCCCCCNC(=N)N` was 0.0114 (active).
`Cc1nc(N(C)C)nc(OC(=O)N(C)C)c1C`: the relative growth is 0.883.
The value for `CC(Oc1ccc(Oc2nc3ccc(Cl)cc3o2)cc1)C(=O)O` (stereo not given) was 1.36; that for `CCCN(CCC)C(=O)SCc1ccccc1` was 1.04; that for `N#Cc1cc(Br)c(O)c(Br)c1` was 1.05.
With `CS(=O)(=O)c1cc(C(F)(F)F)ccc1C(=O)c1cnoc1C1CC1`, the relative growth is 1.43.
As for `Cc1cccc2sc3nncn3c12`, the relative growth was 0.911.
Take `CCC(C)c1ccccc1OC(=O)NC` (stereo not given): the relative growth was 1.11.
The value for `O=C1C2CC=CCC2C(=O)N1SC(Cl)(Cl)Cl` (stereo not given) was 1.19; that for `CNC(=O)/C=C(\C)OP(=O)(OC)OC` was 0.926.
`CON(C)C(=O)Nc1ccc(Cl)c(Cl)c1`: the relative growth was 1.02.
With `COP(=S)(OC)Oc1ccc(SC)c(C)c1`, the relative growth was 1.08.
Turning to `COC(=O)N(C(=O)N1CO[C@@]2(C(=O)OC)Cc3cc(Cl)ccc3C2=N1)c1ccc(OC(F)(F)F)cc1`, the relative growth was 1.15.
For the compound `N#Cc1c(Cl)c(Cl)c(Cl)c(C#N)c1Cl`, the relative growth was 1.11.
The value for `CNC(=O)ON=C(C)SC` was 1.18.

Values taken from the supplement of paper PMC12067926.
